KDM5B inh: KDM5B demethylase inhibition; Q9UGL1; KDM5B demethylase, FDH-coupled NADH fluorescence (FDH is formaldehyde dehydrogenase); Potency, µM (series often up to 57.7 µM), usual class: inhibitors; 2.6% of 220,000 active; active = well fitted inhibition curve with a large enough effect; note: 0% is about no effect; nearly all actives have a fitted effect of over 70% in size
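Compound dilutions met 200 nM (final) KDM5BΔAP for 10 min at room temperature before substrate addition. The substrate mix held 12.5 µM H3K4me3 with cofactors 25 µM α-ketoglutarate and 50 µM Fe²⁺. NADH signal gain over 30 min defined activity.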
* = called active by the depositor; i = inactive. Many of the other results were omitted from the sample, so hits are more common in it than they were. Potency is the fitted concentration of half-maximal effect.

SMILES	KDM5B inh
CCN(Cc1ccc(OC)c(OC)c1)C(=O)c1cc(C)nc2ccccc12	i
CN1CC(=O)N(C2CCNC2)Cc2c(NCC3CC3)ncnc21 (stereo not given)	89µM*
Cc1ccc(C(=O)NCCn2ccn3nc(-c4ccc(F)cc4)cc3c2=O)s1	i
CCN(Cc1ccccc1)C(=O)CCC[C@@H]1[C@H]2CCCN3CCC[C@@H](CN1Cc1cccnc1)[C@@H]23	i
O=C(NCc1cccnc1)c1nc(-c2ccc(Cl)cc2)c2ccccn12	28µM*
O=C(CCC1CCCN(S(=O)(=O)c2ccccc2)C1)NCC1CCCCC1 (stereo not given)	i
O=C(NCc1coc(-c2cccs2)n1)C1(c2ccc(Cl)cc2)CC1	i
CC(C)(C)c1ccc(NC(=O)CN2C(=O)COc3ccccc32)cc1	i
CCCCCN(CCCCC)C(=S)Nc1ccc(Br)cc1Cl	i
CCCNC(=O)c1ccc2c(=O)n(CCc3ccccc3)c(SCC#N)nc2c1	i
O=C(c1ccc(F)cc1)N1CCN(c2ccc([N+](=O)[O-])cc2-n2cccc2)CC1	i
COc1ccccc1CC(=O)N1CCCc2ncc(C(=O)Nc3ccccc3C)cc21	i
Cc1ccc(-c2cn3c(n2)CO[C@@H](CNC(=O)c2ccccc2)C3)cc1	32µM*
COc1ccc(-c2csc3ncnc(Nc4cccc(F)c4)c23)cc1	i
COc1ccccc1C(=O)NCCn1ccn2nc(-c3ccc(C)c(C)c3)cc2c1=O	28µM*
CCCCCCCCC(=O)NCCC1=CCCCC1	i
Cc1ccc(-n2c(=O)c3ccccc3n3c(SCC(=O)Nc4ccccc4)nnc23)cc1	i
CCC1(N2CCN(S(=O)(=O)c3cccs3)CC2)CCN(S(C)(=O)=O)C1 (stereo not given)	i
O=C1c2[nH]nc(-c3ccccc3O)c2C(c2cccc(O)c2)N1Cc1ccncc1 (stereo not given)	i
N#Cc1ccccc1CSc1nccc(C(F)(F)F)n1	i
O=C(COc1ccc2ccccc2c1)Nc1cccc2ncccc12	i
COc1ccc(CCC(=O)Nc2ccc3c(N4CCOCC4)ncnc3c2)cc1	i
O=C(CCC1CCCN(Cc2cn[nH]c2-c2ccc(F)cc2)C1)Nc1ccccc1F (stereo not given)	i
O=C1[C@H]2CN(Cc3ccc(Cl)cc3)C[C@H]2C(=O)N1CCc1ccccc1	i
CCn1ccnc1CN(C)c1cc(C2CC(N)C2)nc(COC)n1 (stereo not given)	i
SMILES	KDM5B inh
Cc1nc(-c2ccc(F)cc2)n(CC(=O)NCc2ccc3c(c2)OCO3)c(=O)c1CCO	i
CCOc1ccc(Nc2oc(COc3ccc(Cl)cc3)nc2C#N)cc1	i
Cc1ccc(C(C)C)cc1OCC(=O)NCc1ccc(Cn2cccn2)cc1	i
CN(C)C(=O)c1ccc(I)cc1	i
CC(NC1CCCc2ccccc21)C(=O)c1c[nH]c2ccccc12 (stereo not given)	i
O=C([C@@H]1CCCN1Cc1cc(=O)c2cc(F)ccc2[nH]1)N1CCCCC1	28µM*
CCO[C@H]1CN(C(=O)CN(c2cccc(C)c2)S(C)(=O)=O)C[C@@H]1O	i
O=C(NC1CC1)c1ccnc2[nH]ccc12	141µM*
CCOc1ccc(C(=O)N2CCCC3(C2)Nc2cccnc2NC3=NC2CCCC2)cc1 (stereo not given)	32µM*
Cc1cc(C)cc(C(=O)NC(Cc2ccccc2)C(=O)N2CCN(c3ccccn3)CC2)c1 (stereo not given)	25µM*
CCC(CC)C(CNC(=O)c1cc(Br)ccc1F)N1CCOCC1 (stereo not given)	i
CCC1Oc2ccc(NC(=O)Cc3ccc(OC)cc3)cc2CN(Cc2ccc(OC)cc2)C1=O (stereo not given)	i
CC(Cc1cnccn1)NC(=O)c1csc2nc(-c3cccc(C(F)(F)F)c3)cn12 (stereo not given)	i
COc1ccc(C(=O)N2CCc3c(nc4cc[nH]n4c3=O)C2)c(C)c1	28µM*
Brc1ccc(-c2noc(Cc3ccccc3)n2)cc1	i
CC(C)CCN1CCC(N2CCN(S(=O)(=O)c3ccc4c(c3)CCC4)CC2)C1=O (stereo not given)	i
CC(C)(C)c1ccc(C(=S)NCCCN2CCCC2=O)cc1	i
COc1ccc(S(=O)(=O)Nc2nc3ccccc3nc2Nc2cccc(OC)c2)cc1	i
O=C(c1ccccc1)N1CCC2(C1)C(=NC1CCCCC1)NC(=O)N2c1cccnc1 (stereo not given)	i
Cc1ccccc1-n1c(SCC(=O)NCC2CCCO2)nc2c([nH]c3ccccc32)c1=O (stereo not given)	i
COCCNC(=O)c1nc(-c2ccc(Cl)cc2)c2ccccn12	35µM*
CCCOc1nccnc1NC1CCN(C(=O)c2ccncc2)CC1	28µM*
O=[S+]1([O-])NC2(CCN(Cc3ccc(Cl)s3)CC2)COc2ccccc21	71µM*
CN(C)CCOc1ccc(C(=O)/C=C/c2ccc(C(=O)O)cc2)cc1	i
CN(C)CCSc1nc(N2CCCCC2)c2c(c1C#N)CCCC2	i

Bioassay records from PubChem.
